# Data reported in ChEMBL document CHEMBL5606460, “ASAP - DENV-2 NS2B-NS3 protease fluorescence single point” (2024).
# Among all 2,000 compounds or so, about 110 (5.5%) showed an effect of 50% or more. The full list was thinned out, with strong results kept by preference.
# Molecular target: Genome polyprotein (dengue virus type 2) (UniProt P29990)
# [1] = Thailand/16681/1984, Concentration 25.0 uM, Number of replicates 1.0
smiles,measurement,setting,value
COCCCN(Cc1ccccc1)C(=O)C1CCN(c2ccc(C=O)cc2)CC1,inhibition,[1],16.7%
O=Cc1ccc(N2CCC(C(=O)Nc3cccc(OC(F)(F)F)c3)CC2)cc1,inhibition,[1],12.8%
O=Cc1ccc(N2CCC(C(=O)N3CCN(c4ncc(C(F)(F)F)cc4Cl)CC3)CC2)cc1,inhibition,[1],-1.15%
CSCC(=O)Nc1ccc(Cl)c2cccnc12,inhibition,"Thailand/16681/1984, Concentration 49.95 uM, Number of replicates 2.0, Standard deviation 4.284996583998793 %",-8.76%
same,inhibition,"Thailand/16681/1984, Concentration 99.9 uM, Number of replicates 2.0, Standard deviation 5.022059659232943 %",-8.17%
Cc1c(C(=O)NCc2ccc(Cl)cc2OCCO)ccc(O)c1NC(=O)c1ccncc1F,inhibition,"Thailand/16681/1984, Concentration 49.5 uM, Number of replicates 2.0, Standard deviation 1.9465984757153059 %",-3.14%
same,inhibition,"Thailand/16681/1984, Concentration 99.01 uM, Number of replicates 2.0, Standard deviation 1.7394020396248402 %",-2.65%
same,inhibition,"Thailand/16681/1984, Concentration 198.0 uM, Number of replicates 2.0, Standard deviation 1.2400320592735166 %",0.351%
Cc1nc(NC(=O)C2CCN(c3ccc(C=O)cc3)CC2)ccc1Br,inhibition,[1],12.1%
O=Cc1ccc(N2CCC(C(=O)Nc3ccc(Br)cc3O)CC2)cc1,inhibition,[1],31.4%
O=Cc1ccc(N2CCC(C(=O)Nc3cccc(C(F)(F)F)n3)CC2)cc1,inhibition,[1],13.5%
O=Cc1ccc(N2CCC(C(=O)Nc3cccc4ccc(O)cc34)CC2)cc1,inhibition,[1],35.2%
Cc1ccc2cccc(NC(=O)C3CCN(c4ccc(C=O)cc4)CC3)c2n1,inhibition,[1],50.9%
Cc1c(Br)cccc1NC(=O)C1CCN(c2ccc(C=O)cc2)CC1,inhibition,[1],13%
O=Cc1ccc(N2CCC(C(=O)Nc3ncc(Br)cc3O)CC2)cc1,inhibition,[1],52.8%
O=Cc1ccc(N2CCC(C(=O)Nc3cccc(Br)n3)CC2)cc1,inhibition,[1],92.6%
O=Cc1ccc(N2CCC(C(=O)Nc3ncc(F)cc3Br)CC2)cc1,inhibition,[1],10.9%
COC(=O)c1cccc(C(=O)Nc2ccncc2C)c1,inhibition,"Thailand/16681/1984, Concentration 49.5 uM, Number of replicates 2.0, Standard deviation 0.22567664905073445 %",-4.08%
same,inhibition,"Thailand/16681/1984, Concentration 99.01 uM, Number of replicates 2.0, Standard deviation 0.2045809712592737 %",-3.74%
same,inhibition,"Thailand/16681/1984, Concentration 198.0 uM, Number of replicates 2.0, Standard deviation 1.3054913833669988 %",-2.98%
C[C@@H](c1ccccc1)N(CC1CC1)C(=O)C1CCN(c2ccc(C=O)cc2)CC1,inhibition,[1],13.8%
O=C(c1csc([C@H]2CCCNC2)n1)N1CC[C@H](c2cccnc2)C1,inhibition,"Thailand/16681/1984, Concentration 49.5 uM, Number of replicates 2.0, Standard deviation 1.7251582592894925 %",-0.499%
same,inhibition,"Thailand/16681/1984, Concentration 99.01 uM, Number of replicates 2.0, Standard deviation 2.248532513594862 %",1.01%
same,inhibition,"Thailand/16681/1984, Concentration 198.0 uM, Number of replicates 2.0, Standard deviation 1.6393165928155962 %",2.41%
NS(=O)(=O)c1cccc(CN2CC[C@H](c3c[nH]c4ccccc34)C2)c1,inhibition,"Thailand/16681/1984, Concentration 49.5 uM, Number of replicates 2.0, Standard deviation 1.1633260593891446 %",-1.78%
same,inhibition,"Thailand/16681/1984, Concentration 99.01 uM, Number of replicates 2.0, Standard deviation 1.588607527736017 %",0.04%
same,inhibition,"Thailand/16681/1984, Concentration 198.0 uM, Number of replicates 2.0, Standard deviation 1.7864683947344713 %",2.15%
Cc1cc(CO)c2cccc(Cc3ccccc3C(=O)Nc3cccc(C(N)=O)c3)c2n1,inhibition,"Thailand/16681/1984, Concentration 49.95 uM, Number of replicates 2.0, Standard deviation 0.1803817681308647 %",4.23%
same,inhibition,"Thailand/16681/1984, Concentration 99.9 uM, Number of replicates 2.0, Standard deviation 0.18828716821235608 %",9.06%
Cc1cc(CO)c2cccc(CC(=O)Nc3nonc3C(N)=O)c2n1,inhibition,"Thailand/16681/1984, Concentration 49.95 uM, Number of replicates 2.0, Standard deviation 0.10454576349345478 %",97.1%
same,inhibition,"Thailand/16681/1984, Concentration 99.9 uM, Number of replicates 2.0, Standard deviation 0.006921524049853062 %",99%
Cc1cc(CO)c2cccc(Cc3cccc(C(=O)Nc4cc(O)[nH]n4)c3)c2n1,inhibition,"Thailand/16681/1984, Concentration 49.95 uM, Number of replicates 2.0, Standard deviation 1.1139101860624252 %",16.1%
same,inhibition,"Thailand/16681/1984, Concentration 99.9 uM, Number of replicates 2.0, Standard deviation 0.5605490390974336 %",35%
Cc1cc(CO)c2cccc(Nc3nonc3C(N)=O)c2n1,inhibition,"Thailand/16681/1984, Concentration 49.95 uM, Number of replicates 2.0, Standard deviation 1.5271718368293243 %",11%
same,inhibition,"Thailand/16681/1984, Concentration 99.9 uM, Number of replicates 2.0, Standard deviation 3.697399383401008 %",23.8%
Cc1cc(CO)c2cccc(Cc3ccccc3C(=O)Nc3nonc3C(N)=O)c2n1,inhibition,"Thailand/16681/1984, Concentration 49.95 uM, Number of replicates 2.0, Standard deviation 0.20481615067396447 %",9.42%
same,inhibition,"Thailand/16681/1984, Concentration 99.9 uM, Number of replicates 2.0, Standard deviation 0.252245853764608 %",28.4%
Cc1cc(CO)c2cccc(Cc3ccccc3NC(=O)Cc3cccc(CN)c3)c2n1,inhibition,"Thailand/16681/1984, Concentration 49.95 uM, Number of replicates 2.0, Standard deviation 1.4858035354408357 %",-0.82%
same,inhibition,"Thailand/16681/1984, Concentration 99.9 uM, Number of replicates 2.0, Standard deviation 1.2081673980721888 %",5.26%
Cc1cc(CO)c2cccc(CC(=O)Nc3cccc(C(N)=O)c3)c2n1,inhibition,"Thailand/16681/1984, Concentration 49.95 uM, Number of replicates 2.0, Standard deviation 0.3351031861891448 %",71.5%
same,inhibition,"Thailand/16681/1984, Concentration 99.9 uM, Number of replicates 2.0, Standard deviation 0.3101738310571331 %",94.2%
